Test results published in PubChem BioAssay (NCI).
About 83,000 compounds went through this panel and 20% of them were active in at least one assay; those are over-represented in the sample as a whole.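 Plates (96-well) were seeded with cells, treated with compound at one concentration, and incubated for 48 hours before percent growth was determined.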 Unmarked numbers belong to inactive results. The source made the active and inactive calls. The calls were made as follows: active = growth percent below 10; inactive = the rest.

These molecules were tested on HL-60(TB) leukemia (assay: NCI-60 one-dose screen, 48 h (100 = growth as untreated, 0 = no growth, -100 = all killed)). Conditions: 10 µM unless noted.
With `COc1ccc(C(=O)/C=C/c2cn(Cc3ccc(Cl)cc3)c3ccccc23)cc1` the growth was 47.2%.
`CCCCNCC(O)c1cc2c(Cl)cc(Cl)cc2c2cc(C(F)(F)F)ccc12` (stereo not given) was tested, and the growth was -59.2% (active).
`COC(=O)c1ccc(NC(N)=NCC(C)(C)COc2ccc(C(F)(F)F)cc2)nc1` was tested, and the growth was -49% (active).
With `O=c1c2c3c(sc2n2cnnc2n1Cc1ccccc1)CCCC3` the growth was 84.3%.
With `CCOC(CN=Cc1cc(C)c2[nH]c3ccccc3c2c1C)OCC` the growth was 76.6%.
With `CO/N=C(/C(=O)NC1C(=O)N2C(C(=O)O)=C(COC(N)=O)CSC12)c1ccco1` (stereo not given) the growth was 109%.
With `COc1cc(/C=N/NC(=O)c2ccc(-n3cc(-c4ccccc4)nn3)cc2)cc(OC)c1OC` the growth was 101%.
`OC(c1ccc(Cl)cc1)(c1ccc(Cl)cc1)C(O)(c1ccc(Cl)cc1)c1ccc(Cl)cc1` gave a growth of 51.2%.
With `O=S(=O)(c1cccc(NC2=Nc3cccc4cccc2c34)c1)N1CCCC1` the growth was 60.8%.
With `CCN(CC)c1ccc(/C=C/C(=O)c2cccc(NS(C)(=O)=O)c2)cc1` the growth was 9.82% (active).
For `Cc1ccc2c(c1)C(C)Cc1c(Cl)ncnc1N2C` (stereo not given), the growth was 17.3%.
`CC(C)Cn1cnc2c(NCn3nc(-c4cc(Cl)cc(Cl)c4Cl)n(/N=C/c4ccc(Cl)cc4)c3=S)nc3ccccc3c21` gave a growth of 93.3%.
`O=C(CC1(O)C(=O)Nc2ccc(Br)cc21)c1ccc(Cl)cc1` (stereo not given) showed a growth of 80.1%.
`N#Cc1ccc(OC(=O)Nc2c(Cl)cc(Cl)cc2Cl)cc1` showed a growth of 102%.
Work on `COc1ccc(C2CC(c3ccc(Cl)cc3)=NN2/C=C2\SC(=S)N(NC(=O)Cc3ccccc3Nc3c(Cl)cccc3Cl)C2=O)cc1` (stereo not given) yielded a growth of 64.7%.
With `Cc1cccc(Cl)c1NC(=O)c1ccc2nc(NC(=O)NC3CCN(C)CC3)sc2c1` the growth was 123%.
In the case of `CCn1c(Cc2ccccc2Nc2c(Cl)cccc2Cl)nnc1SCC(=O)NN1C(=O)/C(=C/c2cc(OC)c(O)c(OC)c2)SC1=S`, the growth is reported as -1.07% (active).
With `Cc1cc(NN=C(c2ccc(O)cc2)c2ccc(O)cc2)c([N+](=O)[O-])cc1[N+](=O)[O-]` the growth was 66.9%.
`O=C1/C(=C/c2ccc(O)cc2)COc2ccc(O)cc21` showed a growth of 96.2%.
`CCCCOC(=O)c1ccc(NC(=O)CCl)cc1` gave a growth of 25.3%.
With `COc1ccc(/C=C2\Oc3cc(OCCCCCN4CCCCC4)ccc3C2=O)cc1OC` the growth was 97.8%.
In the case of `C=C(C)[C@@H]1CC[C@]2(COC3CCCCO3)CC[C@]3(C)[C@H](CC[C@@H]4[C@@]5(C)C=C(C=O)C(=O)C(C)(C)[C@@H]5CC[C@]43C)[C@@H]12` (stereo not given in full), the growth is reported as -25.8% (active).
`OC(CBr)CCBr` (stereo not given) gave a growth of 103%.
Molecule `COc1cccc(N=Nc2cccc(OC)c2)c1` has a growth of 66.9%.
`COc1cccc(NC(=O)c2sc3nc(C)c(C(=O)c4ccccc4)cc3c2N)c1` showed a growth of 93.5%.
In the case of `Clc1cc(Cl)c(OCCCCCCN2CCNCC2)c(Cl)c1`, the growth is reported as -34.3% (active).
For `Cc1noc(C)c1CSc1ccccc1C(=O)N1CCN(c2cccc(C(F)(F)F)c2)CC1`, the growth was 74.4%.
Work on `CC(C)c1ccc2nc3ccc(C(=O)NCCN4CCN(c5ccccc5)CC4)cn3c(=O)c2c1` yielded a growth of 74.9%.
For `C=C(C)[C@@H]1CC[C@]2(C(=O)N3CCN(C)CC3)CC[C@]3(C)[C@H](CC[C@@H]4[C@@](C)(CCC(=O)O)[C@H](C(=C)C)CC[C@]43C)[C@@H]12`, the growth was 82.5%.
In the case of `COc1ccc2[nH]cc(C3(c4c[nH]c5ccc(OC)cc45)C(=O)Nc4ccc(Cl)cc43)c2c1`, the growth is reported as 10.9%.
`CN(Cc1cnc2nc(N)nc(N)c2n1)c1ccc(C(=O)N[C@@H](CCc2nn[nH]n2)c2nn[nH]n2)cc1` was tested, and the growth was 31.9%.
For `CCCCCC(=O)O[C@]1(C(C)=O)CCC2C3CCC4=CC(=O)CC[C@]4(C)C3CC[C@@]21C` (stereo not given in full), the growth was -43.2% (active).
`O=C(CS)OCC(COC(=O)CS)(COC(=O)CS)COC(=O)CS` gave a growth of 67.2%.
`CCN1C(=S)N(CC)C2Nn3c(s/c(=C4\C(=O)N(C)c5ccccc54)c3=O)=NC21` (stereo not given) was tested, and the growth was 6.45% (active).
With `C=C1C(=O)O[C@H]2[C@H]1CC/C(COC(=O)NCCCCCCCCNC(=O)OC/C1=C/CC[C@@]3(C)O[C@H]3[C@H]3OC(=O)C(=C)[C@@H]3CC1)=C\CC[C@@]1(C)O[C@@H]21` the growth was -50.2% (active).
With `COc1ccc(-c2nc(Nc3ccc(-c4nc5ccccc5[nH]4)cc3)nc(N3CCOCC3)n2)cc1` the growth was -46% (active).
For `N/C(=N\OC(=O)c1ccccc1)C(Cc1ccccc1)C(=O)NOC(=O)c1ccccc1` (stereo not given), the growth was -1.14% (active).
Work on `CCOC(=O)COc1c(C)cc(SSc2cc(C)c(OCC(=O)OCC)c(C)c2)cc1C` yielded a growth of 88.5%.
With `Cc1nn(-c2ccccc2)c(/N=C/N(C)C)c1/C=C/C(=O)c1ccc(Cl)cc1` the growth was 76.3%.
`CC(C)CC(=O)C(CCc1ccccn1)C(C)C` (stereo not given) gave a growth of 108%.
